# Bioassay records from PubChem.
# aSyn 5UTR inh = MLPCN primary screen, SNCA 5' untranslated region; alpha-synuclein 5'UTR reporter, inhibitor activity; inhibition, % (tested at 7.5 µM); 300,000 tested, 0.82% active; AID 1813; in the data active = inhibition above about 60%;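 note: H4 neuroglioblastoma cells stably carrying SNCA 5'UTR luciferase fusion; 0% = DMSO wells and 100% = positive control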
# TWEAK-Fn14 inh = blocks TWEAK-Fn14 interaction in a reporter cell assay; TWEAK-stimulated Fn14 reporter cells, luciferase luminescence, 8 h; inhibition, % at 10 µM; 360,000 tested, 2% active; in the data active = inhibition above about 50%
# HSP90 inh = inhibitors of HSP90 luciferase refolding in rabbit reticulocyte lysate. luciferase refolding luminescence, 3 h. inhibition, % at 5.6 µM. 290,000 tested, 0.91% active. AID 1789;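 active = inhibition above the screen-wide mean plus 3 SD, computed separately per campaign, cut at about 16% in these data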;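 note: 0% = DMSO wells and 100% = 60 µM geldanamycin wells; inhibitors lower the luminescence because luciferase stays unfolded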
# TRAIL sens C8 = caspase-8 TRAIL sensitization | AID 624354 | 360,000 tested, 1% active | inhibition (viability loss, TRAIL sensitization), % at 10 µM | NB7+C8 cells + TRAIL, ATPlite viability luminescence;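 active = compounds causing at least 50% loss of cell viability in the single-dose screen, relative to plate controls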
# HIF-2a block = blocks HIF-2a reporter activity. 786-0 RCC cells HIF-2a reporter, luciferase luminescence, overnight. inhibition, % at 18.8 µM. 360,000 tested, 0.72% active;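 active = inhibition of the luminescence signal of 40% or more relative to plate controls, in a single-dose primary screen at 18.75 µM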
# TROY NFkB inh = inhibitors of TROY-dependent NF-kB signaling; Q293 LMP1-TROYcd NF-kB luciferase reporter, 4 h; inhibition, % at 10 µM; 360,000 tested, 0.98% active;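 active = compounds whose plate-normalised and pattern-corrected inhibition of the luciferase reporter signal at the single screening dose is 50% or more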
# HSP90 inh confirm = HSP90 inhibition, confirmation assay | shares compounds with HSP90 inh | rabbit reticulocyte lysate, luciferase refolding luminescence, 3 h | inhibition, % at 5.9 µM | 2,300 tested, 64% active | AID 1846; in the data active = inhibition above about 18%;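 note: 0% = vehicle wells and 100% = reference inhibitor wells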
# luciferase ctr = blocks native firefly luciferase in HSP90 counter-screen; shares compounds with HSP90 inh; purified native firefly luciferase, luminescence; inhibition, % at 5.9 µM; 2,300 tested, 48% active; AID 1847;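 active = inhibition above the mean inhibition of all tested sample wells plus 3 SD, cut at about 10% in these data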;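 note: 0% = DMSO with luciferase and 100% = wells lacking luciferase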
# Target sequence (P08659 whole entry, looked up): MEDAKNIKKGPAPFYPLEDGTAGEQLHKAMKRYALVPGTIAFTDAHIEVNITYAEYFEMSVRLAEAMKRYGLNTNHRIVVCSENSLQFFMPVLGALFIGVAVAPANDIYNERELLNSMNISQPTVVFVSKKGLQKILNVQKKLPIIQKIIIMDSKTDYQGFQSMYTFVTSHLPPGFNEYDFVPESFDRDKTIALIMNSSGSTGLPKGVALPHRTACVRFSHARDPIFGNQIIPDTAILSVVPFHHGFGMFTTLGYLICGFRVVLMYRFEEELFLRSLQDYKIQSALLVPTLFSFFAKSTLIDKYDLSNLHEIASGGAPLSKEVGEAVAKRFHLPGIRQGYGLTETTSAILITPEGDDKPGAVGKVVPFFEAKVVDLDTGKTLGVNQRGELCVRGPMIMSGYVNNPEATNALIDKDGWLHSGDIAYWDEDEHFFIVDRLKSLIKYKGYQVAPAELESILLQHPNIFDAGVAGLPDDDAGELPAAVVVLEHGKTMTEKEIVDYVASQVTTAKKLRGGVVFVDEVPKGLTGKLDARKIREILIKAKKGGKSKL
# * marks the source's active call; other numbers are inactive results; nt = no result given. Only some compounds are listed: those with a hit (about 3.9% of all), similar ones and a draw of the others.
SMILES,aSyn 5UTR inh,TWEAK-Fn14 inh,HSP90 inh,TRAIL sens C8,HIF-2a block,TROY NFkB inh,HSP90 inh confirm,luciferase ctr
Cc1ccc2nc(-c3sc4nc(C)cc(C)c4c3N)[nH]c2c1,-63.2,78.4*,24.8*,56.0*,-104.2,69.8*,23.3*,18.8*
C[C@H](CO)N1C[C@H](C)[C@H](CN(C)C(=O)Nc2ccc(C(F)(F)F)cc2)OCc2cnnn2CCCC1=O,nt,13.4,nt,-10.7,1.1,2.0,nt,nt
C[C@@H]1CN([C@H](C)CO)C(=O)CCCn2nncc2CO[C@@H]1CN(C)S(=O)(=O)c1ccc(C#N)cc1,nt,-9.6,nt,-9.0,5.5,-4.5,nt,nt
CC(C)(C)c1nnc(SCC(=O)Nc2ccc(N3CCCCC3)cc2)n1N,nt,-10.8,nt,-18.7,-171.1,-48.6,nt,nt
COc1ccccc1Nc1nn2c(=O)c3ccc(C(=O)NCc4cccnc4)cc3nc2s1,18.7,-14.8,20.1*,3.5,9.2,0.9,37.8*,-1.8
COc1ccc(-c2csc(NC(=O)c3ccccc3F)n2)cc1,-49.5,6.7,33.5*,4.8,-223.1,-9.0,-11.4,-31.9
COc1ccc(CNC(=O)C[C@@H]2C[C@H]3c4cc(NC(=O)NC5CCCC5)ccc4O[C@H]3[C@H](CO)O2)cc1,nt,-36.1,nt,7.6,8.4,-15.3,nt,nt
COc1ccc(O)c(/C=N/n2c(-c3ccco3)csc2=Nc2cccnc2)c1,-39.8,-4.4,2.1,-3.3,-22.4,-71.8,nt,nt
COCCNS(=O)(=O)c1ccc(OCC(=O)OC)c(Cl)c1,-9.9,2.8,3.5,-10.9,28.9,11.6,nt,nt
O=C(NCc1ccc2c(c1)OCO2)NC1CCCCC1,-32.1,-3.9,-1.6,4.9,-130.8,-4.3,nt,nt
Nc1ccc2nc(-c3ccccc3)sc2c1,46.5,90.5*,36.9*,76.0*,-4.9,21.8,72.2*,67.7*
O=C(CN(Cc1ccco1)C(=O)CNS(=O)(=O)c1ccc(Cl)cc1)NCc1ccco1,4.9,18.4,54.8*,-15.9,6.9,-14.3,-1.9,-8.0
CCC1OC(C)Cc2[nH][nH]c(=O)c21 (stereo not drawn),nt,-24.8,nt,-8.6,7.9,-12.8,nt,nt
O=S(=O)(Nc1ccc(O)c2ccccc12)c1ccc(F)cc1,4.3,28.4,nt,20.2,9.0,31.2,nt,nt
CCOC(=O)[C@]12CCC=C1N(Cc1ccc(Cl)cc1Cl)C(=O)[C@H](CC(=O)NCc1cccs1)C2,nt,-9.2,nt,7.0,-17.4,-2.5,nt,nt
OC(c1ccc(F)cc1)c1nc(-c2ccoc2)cs1 (stereo not drawn),nt,0.1,nt,7.8,-38.1,0.8,nt,nt
Cc1cc(C)c2nc(NC(=O)c3ccco3)sc2c1,34.3,59.4*,18.3*,35.0,-78.8,14.7,38.8*,33.0*
Cn1c(=O)c2ccccc2n(Cc2ccccc2Cl)c1=O,35.5,-59.8,27.6*,7.2,23.2,6.6,1.4,1.1
O=C(O)CC(C(=O)O)C(=Cc1ccccc1)c1ccccc1 (stereo not drawn),nt,6.8,nt,15.2,7.2,-5.3,nt,nt
CC1C(=O)N(Cc2ccccc2F)c2ccccc2N1C(=O)c1c(F)cccc1F (stereo not drawn),2.7,32.3,3.6,10.8,26.3,30.3,nt,nt
Cc1ccn2c(=O)c(NC(=O)c3ccc4c(c3)OCO4)c(C)nc2c1,nt,7.1,nt,-8.9,8.7,5.2,nt,nt
Cc1ccc(C(=O)O/N=C(\N)c2ccccc2)c(Cl)c1,85.1*,96.1*,56.4*,94.2*,11.8,81.9*,79.6*,86.6*
CCCCN1C(=O)C(CC(=O)NCCCN(C)C)CC(C(=O)N2CCCCCC2)=C1C (stereo not drawn),nt,4.8,nt,-3.7,12.3,-3.0,nt,nt
O=C(O)c1ccc(COc2ccc3ccccc3c2)o1,-157.5,28.3,67.4*,-6.8,-138.8,-35.4,74.8*,30.4*
Clc1ccc(/C=C/c2nc3ccccc3[nH]2)c(Cl)c1,68.2*,63.7*,44.4*,87.1*,-92.8,48.0,76.7*,71.9*
SMILES,aSyn 5UTR inh,TWEAK-Fn14 inh,HSP90 inh,TRAIL sens C8,HIF-2a block,TROY NFkB inh,HSP90 inh confirm,luciferase ctr
COc1ccc(N/C=C/C(=O)c2ccccc2)cc1,-44.7,89.6*,53.8*,71.3*,-55.0,39.8,88.4*,80.6*
CC1Oc2ccc(C#N)cc2N(Cc2ccc(F)cc2)C1=O (stereo not drawn),nt,7.4,nt,-3.8,20.4,10.5,nt,nt
Cc1ccc(S(=O)(=O)NCCSc2nnnn2-c2ccc(C(N)=O)cc2)cc1,15.4,-2.6,-3.5,-9.5,23.2,2.5,nt,nt
CSCCC(NC(C)=O)C(=O)Oc1ccc2c3c(c(=O)oc2c1)CCCC3 (stereo not drawn),nt,-10.7,0.1,16.9,-2.2,-21.7,nt,nt
O=C(COc1ccc(Cl)cc1Cl)NC(=O)N1CCCCC1,-120.6,61.2*,27.6*,-10.4,-111.1,0.3,37.5*,31.3*
CN1CCN(c2nc(-c3ccc(C(C)(C)C)cc3)nc3ccccc23)CC1,-4.9,84.6*,54.4*,71.3*,-43.0,77.8*,52.4*,49.2*
Cc1cc2nc(-c3cccnc3SCC(=O)NC(C)C)[nH]c2cc1C,-122.2,-5.7,33.8*,34.3,-257.2,5.2,-3.2,-23.3
CCOC(=O)[C@]12CCC=C1N(Cc1ccc3c(c1)OCO3)C(=O)[C@H](CC(=O)N1CCSCC1)C2,nt,0.5,nt,8.3,11.4,-0.9,nt,nt
CC(=NNC(=S)N1CCCCC1)c1cccc(C)n1,nt,-39.2,nt,15.9,-109.7,6.8,nt,nt
CCCNC(=O)C1(C)CCN(Cc2ccc(C(=O)OCC)cc2)C1 (stereo not drawn),nt,-11.3,nt,2.2,14.7,-17.3,nt,nt
NC(=O)c1ccc(N=Nc2c(O)c3ccccc3[nH]c2=O)cc1,13.2,nt,13.7,nt,nt,nt,12.1,-14.8
COc1cccc(/C=C2\Oc3ccc(O)cc3C2=O)c1O,83.4*,-29.0,17.5*,65.5*,-159.1,-5.9,32.8*,33.5*
CC(C)(C)n1ncc2c(=O)n(CC(=O)NCc3ccccc3)cnc21,-57.7,83.8*,21.2*,12.4,-72.4,45.1,37.0*,33.7*
COc1ccccc1N(/N=C1\Sc2ccccc2C1=O)C(C)=O,20.4,79.3*,70.7*,49.2,-107.0,78.0*,75.9*,34.3*
O=C(CCN1C(=O)c2ccccc2C1=O)NCc1ccccc1,-6.4,-0.5,41.0*,1.9,-3.0,-0.4,0.4,-7.4
Cc1cc(Cl)ccc1C(O)c1ncc(-c2ccc(F)cc2)[nH]1 (stereo not drawn),nt,-0.7,nt,-12.3,14.1,-2.6,nt,nt
COc1cc(N2CCCC2)c(OC)cc1/C=c1/sc2nc3ccccc3n2c1=O,nt,nt,2.8,nt,nt,nt,nt,nt
Cc1nc(C(F)(F)F)ccc1C(=O)N1CCC1(C)C(=O)Nc1ccc2c(c1)OCO2 (stereo not drawn),nt,-19.5,nt,-2.3,-14.3,-6.0,nt,nt
COc1ccc(Cn2cc(CN3CC(N4CCN(C)CC4)CS3(=O)=O)nn2)cc1 (stereo not drawn),nt,-0.8,nt,11.1,19.5,-7.8,nt,nt
CC(C)=C[C@H]1C[C@H](C)[C@H]2CC[C@H](C)c3c(O)c(O[C@H]4OC[C@H](O)[C@@H](O)[C@@H]4O)c(C)c1c32,nt,15.2,nt,9.9,14.0,-3.0,nt,nt
CCN(CC)c1ccc(C2C(C(=O)OC(C)C)C(=O)CC(C)(O)C2C(=O)OC(C)C)cc1 (stereo not drawn),-7.3,42.8,31.6*,10.6,3.7,15.1,2.3,-1.7
